# From the supplement of paper PMC11732987, “Enantioselective OTUD7B fragment discovery through chemoproteomics screening and high-throughput optimisation” (Communications Chemistry, 2025)
# Unmarked numbers belong to inactive results.
# How the values were obtained:
# Assay in all cases: log2 ratio of Biotin-Ahx-Ub-VS probe labelling (fragment/DMSO); higher = less target engagement (more negative = stronger competition), active = hit call of the paper (q ≤ 0.05, log2 ratio ≤ -1)
# Conditions in all cases: compound concentration: 200 uM; treatment time: 3 h
# USP42 = biological target: T1, USP42 (UniProt Q9H9J4)
# T1 sequence (whole entry): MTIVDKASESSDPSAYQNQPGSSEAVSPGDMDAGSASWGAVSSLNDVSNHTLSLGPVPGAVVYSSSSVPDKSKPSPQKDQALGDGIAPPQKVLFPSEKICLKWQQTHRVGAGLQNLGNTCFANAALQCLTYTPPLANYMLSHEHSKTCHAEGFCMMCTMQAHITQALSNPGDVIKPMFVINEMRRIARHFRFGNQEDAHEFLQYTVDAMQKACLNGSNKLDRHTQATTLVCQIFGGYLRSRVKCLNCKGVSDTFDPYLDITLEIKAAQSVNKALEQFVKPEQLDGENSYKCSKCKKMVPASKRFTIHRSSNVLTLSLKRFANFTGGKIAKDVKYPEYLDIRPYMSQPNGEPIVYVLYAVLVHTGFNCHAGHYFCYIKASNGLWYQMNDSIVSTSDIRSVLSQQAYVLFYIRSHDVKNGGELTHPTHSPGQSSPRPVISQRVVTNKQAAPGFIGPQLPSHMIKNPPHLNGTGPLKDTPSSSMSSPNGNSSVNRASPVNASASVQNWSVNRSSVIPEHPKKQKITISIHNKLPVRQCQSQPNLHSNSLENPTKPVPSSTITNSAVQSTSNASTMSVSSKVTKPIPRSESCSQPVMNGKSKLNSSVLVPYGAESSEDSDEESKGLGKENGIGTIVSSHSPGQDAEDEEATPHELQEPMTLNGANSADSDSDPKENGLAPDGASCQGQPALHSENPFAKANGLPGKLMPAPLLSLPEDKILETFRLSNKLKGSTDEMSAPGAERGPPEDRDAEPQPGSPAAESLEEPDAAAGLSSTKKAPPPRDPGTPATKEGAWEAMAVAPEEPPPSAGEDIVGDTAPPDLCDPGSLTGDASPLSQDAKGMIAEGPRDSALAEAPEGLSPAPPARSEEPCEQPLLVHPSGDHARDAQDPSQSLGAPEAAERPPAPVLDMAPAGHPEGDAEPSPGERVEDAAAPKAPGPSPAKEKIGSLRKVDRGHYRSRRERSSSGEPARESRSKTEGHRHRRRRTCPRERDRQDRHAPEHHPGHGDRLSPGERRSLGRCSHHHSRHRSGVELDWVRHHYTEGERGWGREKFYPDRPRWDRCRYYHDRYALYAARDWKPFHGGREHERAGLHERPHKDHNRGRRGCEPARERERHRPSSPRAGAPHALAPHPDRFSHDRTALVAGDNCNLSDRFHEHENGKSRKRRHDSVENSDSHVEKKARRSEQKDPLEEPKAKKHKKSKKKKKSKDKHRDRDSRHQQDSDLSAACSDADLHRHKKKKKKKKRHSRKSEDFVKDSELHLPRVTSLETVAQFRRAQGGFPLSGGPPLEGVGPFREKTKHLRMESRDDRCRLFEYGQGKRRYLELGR
# Summary of the method: (§1)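 HEK293T lysate in Tris/CHAPS/IGEPAL buffer with protease inhibitors (495 µg per sample) was given fragment at 200 µM or vehicle for 3 h, in triplicate. It then received Biotin-Ahx-Ub-VS at 0.5 µM final for 1 h. Labelled DUBs were NeutrAvidin-enriched, digested with LysC and trypsin, and run by diaPASEF LC-MS/MS. Values are average log2 fragment/vehicle ratios by unpaired t-test on global-median-normalised Spectronaut quantities of proteins with ≥2 unique peptides.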
# USP46 = USP46 (UniProt P62068)
# Chain of USP46 (P62068 whole entry): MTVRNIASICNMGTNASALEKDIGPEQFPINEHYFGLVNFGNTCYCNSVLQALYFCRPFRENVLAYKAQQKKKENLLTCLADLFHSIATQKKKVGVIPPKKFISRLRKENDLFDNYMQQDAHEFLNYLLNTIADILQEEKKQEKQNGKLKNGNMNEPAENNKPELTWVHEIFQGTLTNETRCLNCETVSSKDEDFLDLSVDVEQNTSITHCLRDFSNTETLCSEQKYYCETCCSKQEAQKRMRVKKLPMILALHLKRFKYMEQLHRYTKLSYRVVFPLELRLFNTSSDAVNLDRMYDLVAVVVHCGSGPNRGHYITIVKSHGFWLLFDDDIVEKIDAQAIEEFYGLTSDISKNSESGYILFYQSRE
# Summary of the method: as §1
# USP47 = biological target: T2, USP47 (UniProt Q96K76)
# T2 sequence (whole entry): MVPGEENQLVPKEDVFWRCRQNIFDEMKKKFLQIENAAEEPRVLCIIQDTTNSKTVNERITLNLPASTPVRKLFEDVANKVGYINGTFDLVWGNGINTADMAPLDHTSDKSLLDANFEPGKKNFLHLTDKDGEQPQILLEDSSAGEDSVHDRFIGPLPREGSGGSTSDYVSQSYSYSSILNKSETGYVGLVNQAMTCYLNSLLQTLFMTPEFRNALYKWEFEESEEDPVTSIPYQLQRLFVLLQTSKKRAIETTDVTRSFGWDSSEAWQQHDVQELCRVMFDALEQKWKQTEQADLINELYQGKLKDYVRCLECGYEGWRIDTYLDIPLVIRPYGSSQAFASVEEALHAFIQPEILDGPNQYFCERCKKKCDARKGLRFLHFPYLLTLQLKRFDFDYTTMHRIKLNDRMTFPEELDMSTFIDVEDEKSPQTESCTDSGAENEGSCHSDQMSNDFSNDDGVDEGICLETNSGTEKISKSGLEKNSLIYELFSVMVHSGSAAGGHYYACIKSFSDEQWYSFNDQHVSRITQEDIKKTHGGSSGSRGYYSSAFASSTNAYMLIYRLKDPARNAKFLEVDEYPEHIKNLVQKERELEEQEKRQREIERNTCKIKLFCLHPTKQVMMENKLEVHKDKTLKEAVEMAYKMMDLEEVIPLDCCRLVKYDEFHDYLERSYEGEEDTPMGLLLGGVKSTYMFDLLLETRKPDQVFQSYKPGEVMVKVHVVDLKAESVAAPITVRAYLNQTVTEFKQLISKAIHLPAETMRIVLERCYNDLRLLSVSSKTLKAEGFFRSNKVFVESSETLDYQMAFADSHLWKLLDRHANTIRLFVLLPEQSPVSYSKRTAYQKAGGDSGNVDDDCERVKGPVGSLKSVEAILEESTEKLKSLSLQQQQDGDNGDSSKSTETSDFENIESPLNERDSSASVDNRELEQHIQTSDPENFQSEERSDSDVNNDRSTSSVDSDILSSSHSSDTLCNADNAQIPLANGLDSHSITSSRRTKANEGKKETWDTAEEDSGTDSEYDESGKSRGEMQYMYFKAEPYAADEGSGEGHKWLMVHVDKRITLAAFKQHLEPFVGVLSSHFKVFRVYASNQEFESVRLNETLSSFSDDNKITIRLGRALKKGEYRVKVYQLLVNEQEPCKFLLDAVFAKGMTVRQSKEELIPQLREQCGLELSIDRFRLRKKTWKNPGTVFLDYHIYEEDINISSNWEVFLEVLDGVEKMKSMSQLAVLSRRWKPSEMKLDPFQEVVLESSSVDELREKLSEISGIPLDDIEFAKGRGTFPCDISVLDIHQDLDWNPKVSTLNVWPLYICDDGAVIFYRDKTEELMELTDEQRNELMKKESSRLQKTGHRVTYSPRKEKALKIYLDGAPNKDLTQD
# Summary of the method: as §1
# USP48 = biological target: T3, USP48 (UniProt Q86UV5)
# T3 sequence (whole entry): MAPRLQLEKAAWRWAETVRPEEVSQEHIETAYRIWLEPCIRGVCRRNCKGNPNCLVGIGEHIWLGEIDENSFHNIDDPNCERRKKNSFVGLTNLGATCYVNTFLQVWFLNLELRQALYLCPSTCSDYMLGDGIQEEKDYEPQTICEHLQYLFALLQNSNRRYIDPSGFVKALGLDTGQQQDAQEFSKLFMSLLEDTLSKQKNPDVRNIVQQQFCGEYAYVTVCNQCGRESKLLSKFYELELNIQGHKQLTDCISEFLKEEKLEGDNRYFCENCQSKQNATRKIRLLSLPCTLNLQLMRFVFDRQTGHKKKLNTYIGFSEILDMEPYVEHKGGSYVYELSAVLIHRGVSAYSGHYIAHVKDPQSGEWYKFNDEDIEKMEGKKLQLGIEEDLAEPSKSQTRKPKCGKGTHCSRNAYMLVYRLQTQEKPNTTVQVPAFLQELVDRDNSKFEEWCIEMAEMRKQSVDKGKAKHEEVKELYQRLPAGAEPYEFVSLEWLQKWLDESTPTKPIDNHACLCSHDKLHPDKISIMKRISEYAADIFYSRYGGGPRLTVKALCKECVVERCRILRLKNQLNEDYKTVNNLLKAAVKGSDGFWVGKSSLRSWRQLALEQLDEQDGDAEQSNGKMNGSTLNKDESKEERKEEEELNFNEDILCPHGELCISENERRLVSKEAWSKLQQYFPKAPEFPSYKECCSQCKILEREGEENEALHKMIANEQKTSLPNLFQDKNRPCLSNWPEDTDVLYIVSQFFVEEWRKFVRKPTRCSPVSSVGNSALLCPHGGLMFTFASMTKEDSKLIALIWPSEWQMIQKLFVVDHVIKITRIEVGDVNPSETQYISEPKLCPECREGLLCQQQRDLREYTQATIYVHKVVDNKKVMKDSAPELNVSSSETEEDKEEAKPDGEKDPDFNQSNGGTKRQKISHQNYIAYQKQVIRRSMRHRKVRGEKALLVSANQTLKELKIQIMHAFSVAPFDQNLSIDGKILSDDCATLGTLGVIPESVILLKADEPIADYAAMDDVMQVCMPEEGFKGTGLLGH
# Summary of the method: as §1
# USP5 = biological target: T4, USP5 (UniProt P45974)
# T4 sequence (whole entry): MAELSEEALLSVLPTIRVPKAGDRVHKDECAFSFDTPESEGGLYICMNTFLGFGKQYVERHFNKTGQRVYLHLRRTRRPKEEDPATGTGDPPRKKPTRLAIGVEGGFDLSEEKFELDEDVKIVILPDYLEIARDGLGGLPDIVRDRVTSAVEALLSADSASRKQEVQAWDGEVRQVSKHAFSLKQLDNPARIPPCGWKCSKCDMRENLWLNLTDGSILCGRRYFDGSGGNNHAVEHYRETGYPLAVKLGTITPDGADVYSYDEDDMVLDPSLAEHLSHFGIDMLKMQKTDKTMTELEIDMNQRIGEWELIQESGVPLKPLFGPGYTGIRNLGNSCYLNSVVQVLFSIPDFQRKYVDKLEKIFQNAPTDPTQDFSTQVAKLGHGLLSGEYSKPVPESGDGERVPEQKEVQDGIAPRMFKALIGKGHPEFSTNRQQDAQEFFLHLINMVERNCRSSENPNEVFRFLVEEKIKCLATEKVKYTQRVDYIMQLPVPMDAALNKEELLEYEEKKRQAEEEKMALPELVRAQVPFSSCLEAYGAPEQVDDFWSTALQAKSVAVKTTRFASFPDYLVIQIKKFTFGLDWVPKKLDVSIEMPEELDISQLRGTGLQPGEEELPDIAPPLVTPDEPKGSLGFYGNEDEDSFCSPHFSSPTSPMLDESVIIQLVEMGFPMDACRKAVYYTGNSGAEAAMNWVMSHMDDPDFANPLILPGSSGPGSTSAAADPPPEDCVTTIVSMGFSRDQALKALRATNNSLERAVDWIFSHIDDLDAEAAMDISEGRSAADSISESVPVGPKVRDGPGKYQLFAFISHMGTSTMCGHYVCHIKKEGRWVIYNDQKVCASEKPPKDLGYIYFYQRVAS
# Summary of the method: as §1
# USP54 = USP54 (UniProt Q70EL1)
# Chain of USP54 (Q70EL1 whole entry): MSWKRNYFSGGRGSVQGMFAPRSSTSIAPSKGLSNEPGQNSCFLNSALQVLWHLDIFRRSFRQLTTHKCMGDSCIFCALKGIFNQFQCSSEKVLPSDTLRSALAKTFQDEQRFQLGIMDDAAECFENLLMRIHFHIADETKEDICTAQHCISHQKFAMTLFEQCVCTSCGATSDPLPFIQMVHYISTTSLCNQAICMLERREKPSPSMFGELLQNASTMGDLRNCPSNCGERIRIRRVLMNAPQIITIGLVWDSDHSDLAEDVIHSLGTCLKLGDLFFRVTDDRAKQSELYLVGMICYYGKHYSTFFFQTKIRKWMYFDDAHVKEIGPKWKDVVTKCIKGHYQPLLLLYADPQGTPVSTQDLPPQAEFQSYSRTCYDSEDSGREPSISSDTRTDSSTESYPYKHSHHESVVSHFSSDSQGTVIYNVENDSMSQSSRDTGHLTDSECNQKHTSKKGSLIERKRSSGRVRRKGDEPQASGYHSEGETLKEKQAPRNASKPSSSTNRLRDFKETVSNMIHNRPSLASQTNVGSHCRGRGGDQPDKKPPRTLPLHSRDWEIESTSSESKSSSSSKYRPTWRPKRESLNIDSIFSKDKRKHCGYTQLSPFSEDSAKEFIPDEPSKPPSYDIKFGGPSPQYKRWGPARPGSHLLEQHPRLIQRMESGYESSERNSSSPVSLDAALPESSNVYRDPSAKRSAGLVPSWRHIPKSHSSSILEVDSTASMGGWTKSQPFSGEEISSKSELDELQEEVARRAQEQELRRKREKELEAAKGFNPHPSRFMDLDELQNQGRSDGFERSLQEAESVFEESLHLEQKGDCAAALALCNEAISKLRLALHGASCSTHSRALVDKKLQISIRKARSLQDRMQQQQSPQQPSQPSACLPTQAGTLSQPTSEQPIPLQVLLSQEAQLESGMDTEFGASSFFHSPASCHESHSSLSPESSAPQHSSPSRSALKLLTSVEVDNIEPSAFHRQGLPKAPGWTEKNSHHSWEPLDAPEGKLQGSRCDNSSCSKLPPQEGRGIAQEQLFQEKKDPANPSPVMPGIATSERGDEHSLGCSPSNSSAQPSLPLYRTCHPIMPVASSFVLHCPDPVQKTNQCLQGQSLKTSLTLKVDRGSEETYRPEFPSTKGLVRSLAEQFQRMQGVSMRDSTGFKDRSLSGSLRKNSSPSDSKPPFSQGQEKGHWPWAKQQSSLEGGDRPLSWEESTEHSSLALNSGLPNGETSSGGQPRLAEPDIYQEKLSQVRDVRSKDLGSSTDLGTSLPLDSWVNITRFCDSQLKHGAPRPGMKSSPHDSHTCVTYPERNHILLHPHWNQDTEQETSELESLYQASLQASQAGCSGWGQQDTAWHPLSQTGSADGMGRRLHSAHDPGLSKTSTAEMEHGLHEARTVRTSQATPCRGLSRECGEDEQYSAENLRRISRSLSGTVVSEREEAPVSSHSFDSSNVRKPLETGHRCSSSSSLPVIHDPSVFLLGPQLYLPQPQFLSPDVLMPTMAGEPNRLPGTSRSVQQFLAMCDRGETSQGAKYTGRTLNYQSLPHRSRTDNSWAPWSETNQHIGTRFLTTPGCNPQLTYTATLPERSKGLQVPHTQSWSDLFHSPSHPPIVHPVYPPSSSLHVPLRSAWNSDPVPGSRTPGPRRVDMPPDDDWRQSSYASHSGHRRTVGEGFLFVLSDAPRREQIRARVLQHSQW
# Summary of the method: as §1
# USP7 = USP7 (UniProt Q93009)
# Chain of USP7 (Q93009 whole entry, looked up): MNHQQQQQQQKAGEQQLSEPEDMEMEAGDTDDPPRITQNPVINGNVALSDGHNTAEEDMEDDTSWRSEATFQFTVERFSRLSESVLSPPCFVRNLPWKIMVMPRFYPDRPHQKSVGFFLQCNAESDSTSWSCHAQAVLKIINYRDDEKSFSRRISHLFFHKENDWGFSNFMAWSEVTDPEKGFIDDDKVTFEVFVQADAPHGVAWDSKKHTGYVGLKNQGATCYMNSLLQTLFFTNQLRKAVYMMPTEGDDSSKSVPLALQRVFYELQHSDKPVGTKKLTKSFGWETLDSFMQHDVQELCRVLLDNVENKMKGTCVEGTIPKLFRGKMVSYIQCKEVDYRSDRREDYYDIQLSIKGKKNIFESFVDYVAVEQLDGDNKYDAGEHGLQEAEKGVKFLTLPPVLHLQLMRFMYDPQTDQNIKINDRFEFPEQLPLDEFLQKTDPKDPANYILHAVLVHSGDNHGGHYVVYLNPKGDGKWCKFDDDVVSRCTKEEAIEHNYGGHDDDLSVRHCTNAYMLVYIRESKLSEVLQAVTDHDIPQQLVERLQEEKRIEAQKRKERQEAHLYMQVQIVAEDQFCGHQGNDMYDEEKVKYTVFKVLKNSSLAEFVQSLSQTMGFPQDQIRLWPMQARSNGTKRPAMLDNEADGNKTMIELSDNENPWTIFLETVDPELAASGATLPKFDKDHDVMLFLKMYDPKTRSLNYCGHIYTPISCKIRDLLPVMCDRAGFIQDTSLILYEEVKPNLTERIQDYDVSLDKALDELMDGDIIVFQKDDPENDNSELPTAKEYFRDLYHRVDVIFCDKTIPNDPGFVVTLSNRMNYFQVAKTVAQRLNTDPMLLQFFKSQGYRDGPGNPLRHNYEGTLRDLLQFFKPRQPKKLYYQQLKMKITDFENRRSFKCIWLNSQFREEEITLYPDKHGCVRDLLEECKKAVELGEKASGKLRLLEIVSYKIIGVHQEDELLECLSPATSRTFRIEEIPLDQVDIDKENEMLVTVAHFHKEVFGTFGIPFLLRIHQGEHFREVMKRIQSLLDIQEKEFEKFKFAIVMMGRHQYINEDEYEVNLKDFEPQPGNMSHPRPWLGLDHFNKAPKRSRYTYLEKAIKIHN
# Summary of the method: as §1
# USP8 = biological target: T5, USP8 (UniProt P40818)
# T5 sequence (whole entry): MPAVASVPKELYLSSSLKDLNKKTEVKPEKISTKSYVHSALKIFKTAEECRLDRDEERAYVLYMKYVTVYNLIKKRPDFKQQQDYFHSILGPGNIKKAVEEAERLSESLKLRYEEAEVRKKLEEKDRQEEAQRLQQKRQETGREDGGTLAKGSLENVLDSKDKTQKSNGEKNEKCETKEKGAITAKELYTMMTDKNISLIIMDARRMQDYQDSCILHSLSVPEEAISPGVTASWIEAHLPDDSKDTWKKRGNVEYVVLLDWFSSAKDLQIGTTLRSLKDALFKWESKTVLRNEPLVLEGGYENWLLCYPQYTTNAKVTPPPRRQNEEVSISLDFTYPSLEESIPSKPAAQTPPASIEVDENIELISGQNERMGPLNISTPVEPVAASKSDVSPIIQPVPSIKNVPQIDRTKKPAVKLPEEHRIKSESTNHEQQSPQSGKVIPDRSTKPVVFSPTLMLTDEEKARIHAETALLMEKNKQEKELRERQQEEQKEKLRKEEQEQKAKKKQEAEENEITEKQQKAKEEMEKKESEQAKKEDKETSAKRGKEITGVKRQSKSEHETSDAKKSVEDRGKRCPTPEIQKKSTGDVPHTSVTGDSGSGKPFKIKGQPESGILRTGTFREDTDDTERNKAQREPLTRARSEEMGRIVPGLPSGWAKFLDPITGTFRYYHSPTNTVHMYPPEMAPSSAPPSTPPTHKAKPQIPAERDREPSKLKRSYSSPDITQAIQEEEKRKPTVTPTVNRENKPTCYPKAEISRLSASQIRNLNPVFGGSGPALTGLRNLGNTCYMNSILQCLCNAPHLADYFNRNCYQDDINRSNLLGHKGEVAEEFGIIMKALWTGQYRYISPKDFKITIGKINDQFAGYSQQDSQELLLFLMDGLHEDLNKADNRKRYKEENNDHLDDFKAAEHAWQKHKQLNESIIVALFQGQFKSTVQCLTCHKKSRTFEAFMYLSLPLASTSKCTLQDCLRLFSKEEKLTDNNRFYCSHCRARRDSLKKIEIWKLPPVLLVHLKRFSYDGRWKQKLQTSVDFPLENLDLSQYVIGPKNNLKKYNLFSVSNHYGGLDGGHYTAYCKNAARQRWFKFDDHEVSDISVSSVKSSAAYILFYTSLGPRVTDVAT
# Summary of the method: as §1
compound,measurement,setting,value
CCN(Cc1ccc(C#N)cc1F)C(=O)CCl,log2 ratio of Biotin-Ahx-Ub-VS probe labelling,USP42,-0.249
same,log2 ratio of Biotin-Ahx-Ub-VS probe labelling,USP46,-0.114
same,log2 ratio of Biotin-Ahx-Ub-VS probe labelling,USP47,-0.791
same,log2 ratio of Biotin-Ahx-Ub-VS probe labelling,USP48,-1.26 (active)
same,log2 ratio of Biotin-Ahx-Ub-VS probe labelling,USP5,0.258
same,log2 ratio of Biotin-Ahx-Ub-VS probe labelling,USP54,0.521
same,log2 ratio of Biotin-Ahx-Ub-VS probe labelling,USP7,-1.26 (active)
same,log2 ratio of Biotin-Ahx-Ub-VS probe labelling,USP8,-0.229
